40 compounds from PubChem BioAssay (Tox21) can be followed below.

Inconclusive results are not listed. Where a call stands in place of a potency, no number is given. The source made the active and inactive calls. Calls follow the shape of the dose curve; as a rule, active = well fitted cell-killing curve with a large enough effect in the repeat runs; inconclusive = weak or mixed curves, or effect the other way; inactive = flat fitted curve, though single readings scatter.
Potency is read from the fitted curve at half-maximal effect.

This assay is described as follows: qHTS RealTime-Glo MT Cell Viability Assay in HepG2 cells - 40 hour (AID 1224870). Also: nearly all actives have a fitted effect of over 50% in size. Conditions: RealTime-Glo luminescence; series mostly up to 76.8 µM. The text has this:
National Center for Advancing Translational Sciences [NCATS]
NIH Chemical Genomics Center [NCGC]
U.S. Environmental Protection Agency [EPA]
National Institutes of Environmental Health Sciences [NIEHS]
National Toxicology Program [NTP]
U.S. Food and Drug Administration [FDA]
Measure of cell viability is critical in the cell-base assay. Analysis of cell viability is necessary for the characterization of cell responses to cytotoxic drugs and environmental stress. A RealTime-Glo MT Cell Viability Assay to monitor cell viability in real time of continues cell culture during 40 hours of compound treatment was used to screen Tox21 10K library compounds in HepG2 cells. The RealTime-Glo MT Cell Viability Assay is a nonlytic, homogeneous, bioluminescent method to measure cell viability in real time using a simple, plate-based method. The assay involves adding NanoLuc luciferase and a cell-permeant prosubstrate to cells in culture. Viable cells reduce the proprietary prosubstrate to generate a substrate for NanoLuc luciferase. This substrate diffuses from cells into the surrounding culture medium, where it is rapidly used by the NanoLuc Enzyme to produce a luminescent signal. The signal correlates with the number of viable cells, making the assay well suited for cytotoxicity studies.
Tox21 Assay Protocol Summary:
The mixture of HepG2 cell suspension and reagents were dispensed at 600cells/6 ul/well in 1536-well tissue culture treated black solid bottom plates using a Multidrop dispenser. After the assay plates were incubated at a 37 C/5% CO2 incubator for 5 hours, 23 nL of compounds dissolved in DMSO, positive and negative controls was transferred to the assay plate by a pintool work station. The plates were incubated at 37 C for 40 hours. The luminescence intensity were measured at 0h, 8h, 16h, 24h, 32h and 40h time points using ViewLux plate reader during compound treatment.
Consider `O=C(O)c1cccc(Cl)c1Cl`, for which the Potency result is “inactive”.

On to `CCCN(CCC)C(=O)C(CCC(=O)O)NC(=O)c1ccccc1` (stereo not given), for which the Potency entry is “inactive”. Regarding `CNCCC(Oc1ccccc1OC)c1ccccc1` (stereo not given), the Potency entry is “inactive”. The same measure, in the same setting: in the case of `CN1C(=O)CC(c2ccccc2)C1=O` (stereo not given) it was “inactive”.

Regarding `CCCCNCCCC`, the Potency result was “inactive”. Take `CC(C)C[C@H](NC(=O)OCC1c2ccccc2-c2ccccc21)C(=O)O`: the Potency entry was “inactive”. Still for that read-out and setting: for `CN1CCN(c2c(F)cc3c(=O)c(C(=O)O)cn(CCF)c3c2F)CC1` the value was “inactive”. `C[C@@H]1CN(c2c(F)c(N)c3c(=O)c(C(=O)O)cn(C4CC4)c3c2F)C[C@H](C)N1`: the activity change, negative = cytotoxic is -0.442% [at 15.8 µM] (inactive). As to `CN1CCN(N)CC1`, the Potency entry is “inactive”. Same read-out and setting: in the case of `CC(C)(C)C1CCCCC1=O` (stereo not given) it was “inactive”; in that of `CC(C)(CO)[C@@H](O)C(=O)NCCC(=O)O`, “inactive”; in that of `CN1CCN(c2c(F)cc3c(=O)c(C(=O)O)cn4c3c2SCC4)CC1`, “inactive”.

In the case of `O=C(O)[C@@H]1CSCN1`, the Potency entry was “inactive”. For the compound `CC(=O)OC1C2(C)CCC(C2)C1(C)C` (stereo not given), the Potency result is “inactive”. Consider `Nc1cccc(S(=O)(=O)O)c1`, for which the Potency result is “inactive”. Same read-out and setting: for `O=C1Nc2ccc([N+](=O)[O-])cc2C1=O` the value was “inactive”. For `CCCNC(C)C(=O)Nc1c(C)csc1C(=O)OC` (stereo not given), the Potency result was “inactive”. On the same count and under the same terms, for `CCN(CCCc1ccccc1)CCCc1ccccc1` the value was “inactive”; for `Cc1ncc(CO)c(CN)c1O`, “inactive”. Same read-out and setting: for `Cc1c[nH]c(=S)[nH]c1=O` the value was “inactive”. Still for that read-out and setting: for `FC(F)(F)C(Cl)(Cl)Cl` the value was “inactive”. Turning to `O=C1C=CC(=O)O1`, the Potency result is “inactive”. The same measure, in the same setting: for `Cn1cnc2c(F)c(Nc3ccc(Br)cc3Cl)c(C(=O)NOCCO)cc21` the value was 674 nM (active). The same measure, in the same setting: in the case of `CN(C)CC[C@@H](c1ccc(Cl)cc1)c1ccccn1` it was “inactive”; in that of `CC(C)O`, “inactive”.

`CCOC(=O)[C@H](CCc1ccccc1)N[C@@H](C)C(=O)N1Cc2cc(OC)c(OC)cc2C[C@H]1C(=O)O`: the Potency result was “inactive”. Same read-out and setting: for `CN1CCN(C2=Nc3cc(F)ccc3Cc3ccccc32)CC1` the value was “inactive”; for `NC(=O)Cc1cccc(C(=O)c2ccccc2)c1N`, “inactive”; for `CCOc1ccccc1N`, “inactive”. The same measure, in the same setting: in the case of `Cc1onc(-c2ccccc2)c1C(=O)Cl` it was “inactive”. Take `C[C@@H]1CN(c2c(F)c(F)c3c(=O)c(C(=O)O)cn(C4CC4)c3c2F)C[C@H](C)N1`: the activity change, negative = cytotoxic is 1.26% [at 15.8 µM] (inactive). `CCC/C=C/CO`: the Potency result was “inactive”.

On to `CCCCCCOc1ccc(N)cc1`, for which the Potency result was “inactive”.

For `CC(C)C1=CC2=CC[C@@H]3[C@](C)(CCC[C@@]3(C)C(=O)O)[C@H]2CC1`, the Potency entry was “inactive”.

Regarding `Cc1cc(S(=O)(=O)O)c(N)cc1Cl`, the Potency result was “inactive”. Still for that read-out and setting: in the case of `CCCCNc1ccc(C(=O)OCCN(CC)CC)cc1` it was “inactive”. Regarding `Nc1ccc(Oc2ccc(N)c(N)c2)cc1`, the Potency result was “inactive”. The same measure, in the same setting: in the case of `Cc1nc(N)nc(N)c1-c1ccc(Cl)c(Cl)c1` it was “inactive”; in that of `CCOC(=O)CS`, “inactive”; in that of `CCC1(C)NC(=O)NC1=O` (stereo not given), “inactive”.
